# Sampled rows, rich in hits. Any-hit rate of the full collection: about 9%.
# IMPase inh: IMPase inhibition in cells; CHO-M1 cells, IP1 accumulation, HTRF TR-FRET ratio; inhibition (IP1 accumulation), % at 46.1 µM; 120,000 tested, under 10 active; AID 901; active = well fitted curve in the direction sought with a large enough effect in the signal ratio, not every such curve was filed as active; inconclusive = small, poorly fitted or top-dose-only effect, or a change in a side signal; inactive = no such curve, though single readings can be large or run the other way; the % refers to the signal ratio;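 also: cells stimulated with carbachol in lithium chloride buffer; plate controls were DMSO basal wells for no effect and reference inhibitor wells for full effect; higher means more IMPase inhibition seen as more IP1 and lower FRET ratio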
# Target sequence (P97697 whole entry, looked up): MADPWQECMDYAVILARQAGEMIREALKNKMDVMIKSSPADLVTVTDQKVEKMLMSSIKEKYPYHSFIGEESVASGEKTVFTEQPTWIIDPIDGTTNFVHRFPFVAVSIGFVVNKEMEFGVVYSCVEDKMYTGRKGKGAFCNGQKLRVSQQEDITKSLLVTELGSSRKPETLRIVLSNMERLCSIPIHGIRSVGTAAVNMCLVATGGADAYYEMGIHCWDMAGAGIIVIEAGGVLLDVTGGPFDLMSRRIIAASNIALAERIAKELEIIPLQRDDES
#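 Seeded CHO-M1 cells were dosed with compound at up to 46 uM, stimulated with carbachol for 30 min, then lysed in IP-One detection reagents. Higher IP1 lowers the TR-FRET signal.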
# ALDH1A1 block: inhibitors of human aldehyde dehydrogenase 1A1 | 7.3% of 220,000 active | Potency, µM (titrated, usually from 75.3 µM), without a hit: top-dose activity, negative = inhibition, actives largely listed as inhibitors | P00352 | Purified ALDH1A1, NADH fluorescence, propionaldehyde substrate;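 also: potency is read from the fitted curve at half-maximal effect; plate controls were no enzyme wells and a reference inhibitor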
# HPGD inh: HPGD (human) dehydrogenase inhibition | purified HPGD, NADH fluorescence kinetic, PGE2 substrate | Potency, µM, for the others: top-dose activity change, negative = inhibition, actives largely listed as inhibitors | 4.3% of 150,000 active | AID 894; also: potency is read from the fitted curve at half-maximal effect
# Target sequence (P15428 whole entry, looked up): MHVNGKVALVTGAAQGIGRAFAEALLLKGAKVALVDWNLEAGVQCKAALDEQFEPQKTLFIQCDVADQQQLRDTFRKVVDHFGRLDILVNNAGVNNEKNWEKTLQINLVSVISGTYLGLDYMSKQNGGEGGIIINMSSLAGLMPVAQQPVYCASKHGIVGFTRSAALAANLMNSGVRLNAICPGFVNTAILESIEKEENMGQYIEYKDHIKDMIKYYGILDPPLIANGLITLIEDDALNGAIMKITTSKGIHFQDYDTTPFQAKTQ
#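 20 nM HPGD preincubated 15 min at room temperature with compound in 50 mM Tris-HCl pH 8, 0.01% Tween 20. Started with 1 mM NAD+ and 30 uM prostaglandin E2; NADH fluorescence (360/450 nm) read 5 times over 30-s intervals, last minus first.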
# An asterisk follows results filed as active; ? = inconclusive; / = no result shown; [ ] = dose if it differs, or a comment. Unless noted, calls follow the shape of the dose curve; as a rule, active = well fitted inhibition curve with a large enough effect (not every such curve was filed as active); inconclusive = small, poorly fitted or top-dose-only effect, or another doubt; inactive = no such curve, though single readings can be large or run the other way. Unless noted, % is scaled to controls: 0 for no effect and ±100 for the full control effect.
SMILES,IMPase inh,ALDH1A1 block,HPGD inh
C=CCC(O)(C#Cc1ccccc1)c1ccccc1 (centres undefined),/,4.2%,-3.7%
Nn1c(SCc2csc(-c3ccccc3)n2)nnc1-c1cccs1,7.3,?,?
CCOC(=O)c1c(NC(=O)CSC(=S)N(C)C)sc(C)c1C,/,25.1µM*,-18.4%
CC1CCN(C(=O)c2cc3ccccc3o2)CC1,6.6,?,11.2µM*
Cc1cccc(C)c1Nc1nc2ccccc2nc1NS(=O)(=O)c1ccccc1,5.7,/,/
Cc1c(NS(=O)(=O)c2ccc3c(c2)CCN3C(=O)C2CC2)c(=O)n(-c2ccccc2)n1C,6.9,-6.3%,-6.8%
Cc1ccc2c(c1)C(=O)OC(C(=O)Nc1ncc(Cc3ccccc3Cl)s1)C2 (centres undefined),-7.3,/,/
CC(C)c1cccc(C(C)C)c1NC1=NS(=O)(=O)c2ccccc21,5.4,/,/
O=C(Nc1cccc(N2C(=O)C3C4C=CC(C4)C3C2=O)c1)c1cccs1 (centres undefined),/,6.6%,/
CC1CC1C(=O)Nc1nc(-c2ccccn2)cs1 (centres undefined),1.9,10µM*,14.1µM*
N/C(=N\OC(=O)Nc1ccccc1)c1ncc(C(F)(F)F)cc1Cl,4.5,?,-11.5%
Cc1cccc(N2C(=O)CC(N3CCC(c4nc5ccccc5[nH]4)CC3)C2=O)c1 (centres undefined),-2.1,?,-11.3%
NCCC[C@@H](CC(=O)N[C@@H]1CCCC[C@H]1C(=O)N[C@H](CC(=O)N[C@@H](CCC(=O)O)CC(=O)O)Cc1ccccc1)NC(=O)C[C@H](CO)NC(=O)[C@@H]1CCCC[C@H]1N,/,-8.7%,-0.8%
CCN(CC(=O)Nc1ccc(N2CCOCC2)cc1)C(=O)COc1ccccc1OC,/,5.2%,/
CC(C)(C)SCCNC(=O)CN(c1ccccc1)S(=O)(=O)c1ccc(F)cc1,/,7.9%,/
CN(Cc1cn(Cc2ccccc2)nc1-c1ccc2c(c1)OCO2)Cc1nccn1C,/,3.8%,/
O=C(O)c1cccc(-n2nnnc2SCc2ccccn2)c1,?,-12.1%,?
O=C(CCCNc1ccccc1)N/N=C/c1cccs1,/,-3.4%,/
Cc1[nH]nc2c1C(c1ccoc1)C(C#N)=C(N)O2 (centres undefined),6.7,-1.5%,0.3%
CC(C)(C)c1nc(SCC(=O)N2CC(=O)Nc3ccccc32)c2ccccc2n1,/,9.7%,/
CCNC(=S)N/N=C1\CCCCc2ccccc21,/,?,-24.3%
Cc1[nH]c(=S)[nH]c(=O)c1CCOc1ccccc1,3.0,?,-14.6%
O=C(c1cncc(Br)c1)N1CCc2ccccc2C1,-8.7,5.9%,10µM*
Cc1cccc(C)c1NC(=S)NC1CCCCC1,-8.9,-6.2%,/
Cc1ccc(NC(=O)Cn2cnc3cc([N+](=O)[O-])ccc3c2=O)cc1,/,4.5%,/
SMILES,IMPase inh,ALDH1A1 block,HPGD inh
CCN(C#N)c1nc(NC(C)C)nc(NC(C)(C)C)n1,/,-3.5%,/
Cc1onc(-c2ccccc2)c1C(=O)NCC(O)c1ccccc1 (centres undefined),/,-1.5%,/
CNc1ccccc1C(C)(C)c1cc(C)[nH]n1,/,9.6%,/
O=c1c2ccccc2nc2n1CC/C2=C\c1ccccc1[N+](=O)[O-],-1.3,9.9%,-11.2%
Cc1nc(Cl)cc(CS(=O)(=O)c2ccc(Cl)cc2)n1,/,20µM*,/
c1ccc(-c2cc(-c3nn4c(-c5ccco5)nnc4s3)c3ccccc3n2)cc1,3.7,?,?
S=C(NCc1cccnc1)Nc1ccc(Cl)c(Cl)c1,7.9,?,14.1µM*
CN(C)c1nc(N(C)C)n(C(=O)c2cccs2)n1,/,7.8%,/
CCCc1ccc(/C=C2\C(=O)c3ccccc3C(O)=C2C(=O)OCC)cc1,8.6,?,4.47µM*
O=C(Nc1ccc(Cl)cc1)/C(=C/c1ccc([N+](=O)[O-])cc1)c1nc2ccccc2s1,/,-3.8%,/
Nc1ccc(N2CCOCC2)c2nonc12,/,20µM*,/
CCOC(=O)C1=C(CC)Nc2ccccc2N=C1NC(=O)Nc1ccc(Cl)c(Cl)c1,15.3,2.5%,-7.3%
COc1ccc(O[C@H]2C=C[C@@H](c3ccccc3)O[C@H]2COC(=O)CC/C(C)=N\OC[C@@H](O)[C@H]2O[C@H]3OC(C)(C)O[C@H]3[C@@H]2O)cc1,/,7.6%[13.5 µM],/
COc1ccc2cc(CN(CC3CCCO3)S(=O)(=O)c3ccc(C(C)=O)cc3)c(=O)[nH]c2c1 (centres undefined),-9.5,?,-11.6%
CN(C)c1ccc(C(CN)c2c[nH]c3ccccc23)cc1 (centres undefined),/,15.8µM*,/
O=C(Oc1ccccc1C(=O)Nc1ccccc1)c1ccc(Br)c([N+](=O)[O-])c1,/,14.1µM*,-22.5%
COC(=O)C1(CC(C)C)C=C2C(=C(c3ccccc3)C(=O)C2C)CN1 (centres undefined),/,-11.4%,?
CCCCCC1OC1C/C=C\C/C=C\C/C=C\CCCC(=O)O (centres undefined),/,-1.5%,-4.9%
CCNC(=O)C(=O)NCC1OCCCN1S(=O)(=O)c1cccs1 (centres undefined),/,?,1.8%
O=C(O)CC(NC(=O)Cc1ccc(Cl)cc1)c1ccco1 (centres undefined),/,8.9%,/
COCCNC(=O)CSc1nc(-c2ccc(F)cc2)[nH]c1-c1ccc(Cl)cc1,-1.9,/,/
COc1ccc(NCC(=O)N/N=C/c2c(C)nn(Cc3ccccc3)c2Cl)cc1,/,15.8µM*,?
O=C1CN(C(=O)c2ccccc2F)c2ccccc2N1,-14.1,-2.4%,-0.5%
CCOC(=O)c1c(NC(=O)CCN2CCOCC2)sc2c1CC(C)(C)OC2,-3.4,22.4µM*,-3.8%
CCOC(=O)c1c(NC(=O)CCc2ccc(CC)o2)sc(C)c1C,2.5,?,?
SMILES,IMPase inh,ALDH1A1 block,HPGD inh
COC(=O)c1ccc(Sc2ccccc2NS(=O)(=O)c2ccc(OC)cc2)nc1,14.5[1.84 µM],-16.8%,0.3%
Cc1ccc(/C(O)=C2\C(=O)C(=O)N(Cc3cccnc3)C2c2ccccc2[N+](=O)[O-])cc1 (centres undefined),/,7.08µM*,-6.7%
Cc1ccc(-c2noc(C3CCN(S(=O)(=O)c4ccc5c(c4)OCCO5)CC3)n2)o1,18.4,28.2µM*,-2.7%
CCOC(=O)C1=C(CBr)NC(=O)NC1C (centres undefined),/,14.1µM*,/
O=C(O)CC/C(=N\NC(=O)CNC(=O)c1ccc(F)cc1)c1ccccc1,/,10.9%,/
Cc1ccccc1OCc1nnc(SCC(=O)Nc2ccc3nc(SCC(=O)NC(C)(C)C)sc3c2)n1C,-7.7,?,-17.3%
Oc1ccc(/C=N/n2cnn(Cc3ccccc3Cl)c2=S)c(O)c1,/,20µM*,20µM*
CN(C(=O)Cc1ccccc1)n1cnnc1,-4.1[0.0738 µM],-0.7%,-6.3%
O=C(CN(Cc1ccccc1)S(=O)(=O)c1ccc(Br)cc1)NCc1ccco1,5.3,12.6µM*,-18.8%
O=C(c1ccccc1Cl)N1CCc2ccccc2C1,-6.2,?,4.47µM*
C=CCN1C(=O)CSc2ccc(C(=O)NCc3cccs3)cc21,/,8.91µM*,/
C/C(=N\NC(=O)CCc1ccccc1)C1C(=O)c2ccccc2C1=O,/,-4.1%,/
O=c1cnc2cnc(OCc3ccccc3)nc2n1Cc1ccc(F)cc1,/,?,31.6µM*
O=C(NCCCCc1ccccc1)c1ccc(Br)o1,16.3,-2.1%,14.1µM*
O=C(Nc1ccc(Cl)cc1F)c1ccccc1Br,/,4.2%,15.8µM*
Cc1ccccc1S(=O)(=O)c1c(C)cc(C)n(CC(C)C)c1=O,14.6,7.94µM*,-3.6%
CN(Cc1cnn(C)c1)C(=O)c1cc(COc2c(F)cccc2F)on1,/,10.2%,/
COc1ccc(CCNc2nc(-c3sc(N)nc3C)cs2)cc1OC,-0.6,?,-10.0%
Cc1cc(NC(=O)Cn2c(C)nc3ccccc3c2=O)ccc1Br,-8.3,-2.8%,-21.2%

# Screening results deposited in PubChem by National Center for Advancing Translational Sciences (NCATS).
